Experimental data from the supplement of paper PMC3545927.
The list shows a part of the results. No count for the full screen is at hand.

Molecular target: furin, P09958
Assay: furin cleavage Z-score vs untreated control; higher = more cleavage, active = 3.5 or more, inactive = 1 or less, 8 variable residues between constant flanks
Method in brief: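 To give the cleavage Z-score, log read counts were set against furin-free reactions, lowess-adjusted and scaled by median absolute deviation. These counts came from PCR adapter-tagged, sequenced DNA released when purified furin cut 8-mer peptides fused to a cDNA oligonucleotide and held on magnetic beads by their N-terminus. Digests were 0.01 ml, 1:10 enzyme:substrate, in 50 mM HEPES pH 7.5 with CaCl2 and NaCl, for 7.5, 15 or 30 min.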

furin, P09958, sequence (P09958 whole entry): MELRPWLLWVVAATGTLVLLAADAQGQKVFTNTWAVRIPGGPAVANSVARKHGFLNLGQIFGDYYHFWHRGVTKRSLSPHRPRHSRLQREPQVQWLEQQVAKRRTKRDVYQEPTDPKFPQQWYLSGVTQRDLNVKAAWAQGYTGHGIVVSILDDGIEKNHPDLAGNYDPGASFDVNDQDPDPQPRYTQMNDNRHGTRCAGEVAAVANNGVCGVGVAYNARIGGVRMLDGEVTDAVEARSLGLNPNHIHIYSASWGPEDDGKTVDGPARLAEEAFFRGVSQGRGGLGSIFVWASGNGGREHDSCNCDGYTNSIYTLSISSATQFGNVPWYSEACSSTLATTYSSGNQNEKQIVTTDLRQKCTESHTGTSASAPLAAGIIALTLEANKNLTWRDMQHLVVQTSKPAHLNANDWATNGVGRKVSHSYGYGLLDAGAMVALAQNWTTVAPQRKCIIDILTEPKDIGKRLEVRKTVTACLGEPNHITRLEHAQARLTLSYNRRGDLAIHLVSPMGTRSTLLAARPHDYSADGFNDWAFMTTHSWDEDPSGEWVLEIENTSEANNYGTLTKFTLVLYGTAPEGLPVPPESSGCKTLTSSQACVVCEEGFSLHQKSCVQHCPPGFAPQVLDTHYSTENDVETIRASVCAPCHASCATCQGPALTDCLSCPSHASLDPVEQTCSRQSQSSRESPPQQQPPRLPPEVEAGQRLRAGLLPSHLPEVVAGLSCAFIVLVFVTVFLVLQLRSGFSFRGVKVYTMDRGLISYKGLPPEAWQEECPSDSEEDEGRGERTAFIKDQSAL

Sequence | furin cleavage Z-score (7.5 min) | furin cleavage Z-score (15 min) | furin cleavage Z-score (30 min)
CATALNCNDSAGNASASA [HC373] | -0.291 (inactive) | 1.13 | -0.956 (inactive)
CADPNIRTGVAGNASASA [HC798] | -0.151 (inactive) | 0.395 (inactive) | 0.163 (inactive)
CATTPCKGSWAGNASASA [HC71] | 1.27 | 0.748 (inactive) | 0.0767 (inactive)
CAMEECSQHNAGNASASA [HC1781] | 1.41 | 1.49 | 0.115 (inactive)
CATTPCSGGWAGNASASA [HC1916] | -1.1 (inactive) | -1.09 (inactive) | -1.17 (inactive)
CARLCRKRRCAGNASASA [FS-1478] | 5.9 (active) | 6.48 (active) | 7.28 (active)
CAMPKKTRRSAGNASASA [FS-1140] | 9.94 (active) | 11.9 (active) | 9.14 (active)
CARLASCRPLAGNASASA [HC388] | -0.427 (inactive) | -1.06 (inactive) | -2.04 (inactive)
CARAGRACEGAGNASASA [FS-2882] | 0.299 (inactive) | -0.431 (inactive) | 0.946 (inactive)
CARAGRSAPLAGNASASA [FS-2883] | 2.27 | 5.01 (active) | 3.82 (active)
CARIKRRKSLAGNASASA [FS-2953] | 2.28 | 3.44 | 5 (active)
CAWISSECTTAGNASASA [HC1142] | -0.663 (inactive) | -0.247 (inactive) | 0.84 (inactive)
CARKKKRQSLAGNASASA [FS-2153] | 0.376 (inactive) | 0.239 (inactive) | 0.449 (inactive)
CARAGRSKGTAGNASASA [FU10] | 1.67 | 1.52 | 0.0134 (inactive)
CAGITGDNTTAGNASASA [HC1340] | 0.448 (inactive) | -1.88 (inactive) | -0.26 (inactive)
CARAGRSKRTAGNASASA [FS-486] | 10.8 (active) | 9.36 (active) | 7.48 (active)
CAPLKRSMSLAGNASASA [FS-2875] | 2.28 | 0.41 (inactive) | 0.484 (inactive)
CARAGRSGKEAGNASASA [FS-1990] | 0.457 (inactive) | 0.0281 (inactive) | -1.58 (inactive)
CARIKRGNTTAGNASASA [FS-2952] | 4.9 (active) | 5.56 (active) | 4.43 (active)
CALLLAVFGPAGNASASA [HC606] | -1.28 (inactive) | -0.292 (inactive) | 0.343 (inactive)
CAVVCCVMSYAGNASASA [HC103] | -1.06 (inactive) | -0.0414 (inactive) | -1.47 (inactive)
CARIKRSAPLAGNASASA [FS-2954] | 11.4 (active) | 11.4 (active) | 10.2 (active)
CARKSRWAKLAGNASASA [FS-2982] | -0.417 (inactive) | 0.0632 (inactive) | 3.23

Sequence | furin cleavage Z-score (7.5 min) | furin cleavage Z-score (15 min) | furin cleavage Z-score (30 min)
CARVWRATSSAGNASASA [FS-2110] | 1.3 | 0.783 (inactive) | 0.938 (inactive)
CARIKRSRKLAGNASASA [FS-3156] | 7.25 (active) | 9.58 (active) | 9.07 (active)
CARLKRLCSSAGNASASA [FS-2990] | 0.399 (inactive) | -0.446 (inactive) | 0.202 (inactive)
CATFYGMWPLAGNASASA [HC555] | -1.22 (inactive) | -0.0659 (inactive) | 1.29
CARIKRQHSSAGNASASA [FS-1898] | 4.55 (active) | 5.06 (active) | 4.01 (active)
CAPRSRARKLAGNASASA [FS-842] | 0.0836 (inactive) | 1.96 | -0.483 (inactive)
CASTPCSAPLAGNASASA [HC2559] | -0.781 (inactive) | 0.424 (inactive) | 0.232 (inactive)
CAEREVPCHRAGNASASA [HC2432] | 0.541 (inactive) | 0.603 (inactive) | 1.7
CAEYVVLLFLAGNASASA [HC519] | -0.402 (inactive) | 0.168 (inactive) | -0.326 (inactive)
CACFAWYLKGAGNASASA [HC547] | -1.21 (inactive) | -0.696 (inactive) | 0.991 (inactive)
CARRRRTALAAGNASASA [FS-2800] | 7.39 (active) | 9.46 (active) | 7.26 (active)
CAAARVTAILAGNASASA [HC1131] | 0.0621 (inactive) | 1.08 | -0.5 (inactive)
CARRRRTAFAAGNASASA [FS-2798] | 5.77 (active) | 8.03 (active) | 7.17 (active)
CARRRRTAILAGNASASA [FS-2799] | 5.32 (active) | 8.15 (active) | 8.93 (active)
CARRRRKVLAAGNASASA [FS-2181] | -0.244 (inactive) | 1.09 | 1.13
CARRRRRTAIAGNASASA [FS-2080] | 4.79 (active) | 6.3 (active) | 6.06 (active)
CALTHIDAHFAGNASASA [HC943] | -1.16 (inactive) | -1.18 (inactive) | -0.971 (inactive)
CAGWKRARRAAGNASASA [FS-246] | 10.7 (active) | 11 (active) | 9.68 (active)
CAGLPVSARRAGNASASA [HC660] | -1.44 (inactive) | -0.486 (inactive) | -0.384 (inactive)
CARKTRSHTAAGNASASA [FS-3225] | 4.24 (active) | 5.12 (active) | 4.27 (active)
CARATRARRAAGNASASA [FS-82] | 10.6 (active) | 10.6 (active) | 7.6 (active)
CARKTRSARRAGNASASA [FS-2040] | 7.75 (active) | 10.4 (active) | 8.66 (active)
